Structures can show the parent of a compound that is named as a salt. ± gives the standard deviation of the averaged measurements. Over roughly 1,700 compounds, “cell number in HSV-1-infected wells relative to infected DMSO wells (H2B-RFP signal)” has its median near 100; the highest 2% begin near 140. For the sample, the highest values were picked, then their nearest neighbours and some compounds at random.
tested on: A549 infected with HSV-1; test: cell number in HSV-1-infected wells relative to infected DMSO wells (H2B-RFP signal); higher = more surviving cells (uninfected or antiviral-protected wells give about 200%; low = toxicity); conditions: 10 µM; 48 h; MOI: 0.1
Description: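 Selleck FDA-approved library (L1300) screened in duplicate at 10 µM on A549 H2B-mRuby cells in 384-well plates, infected with HSV-1 strain 17 YFP-ICP4 at MOI 0.1 one hour before drug addition. Imaged after 2 days at 37°C. Cell growth (H2B-RFP) and infection (ICP4-YFP) are expressed as % of DMSO-treated wells. Hits: growth >90% and infection <20% of DMSO.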

SMILES | cell number in HSV-1-infected wells [%]
Nc1cc(C(Cl)=C(Cl)Cl)c(S(N)(=O)=O)cc1S(N)(=O)=O [Clorsulon] | 114 ± 7.9
CCc1c(C)[nH]c2c1C(=O)C(CN1CCOCC1)CC2 (stereo unspecified) [Molindone hydrochloride] | 93 ± 20
CO/N=C(\C(=O)N[C@@H]1C(=O)N2C(C(=O)O)=CCS[C@H]12)c1csc(N)n1 [Ceftizoxime] | 136 ± 15
COc1ccccc1OCC(O)COC(N)=O (stereo unspecified) [Methocarbamol] | 115 ± 1.9
Cl.NCCCC[C@H](N)C(=O)O [L-Lysine hydrochloride] | 123.8 ± 0.98
CC(=O)O[C@]1(C(C)=O)CC[C@H]2[C@@H]3C=C(Cl)C4=CC(=O)[C@@H]5C[C@@H]5[C@]4(C)[C@H]3CC[C@@]21C [Cyproterone Acetate] | 118 ± 11
CC(=O)O[C@]1(C(C)=O)CC[C@H]2[C@@H]3C=C(Cl)C4=CC(=O)CC[C@]4(C)[C@H]3CC[C@@]21C [Chlormadinone acetate] | 148 ± 5.6
CC(=O)O[C@]1(C(C)=O)CC[C@H]2[C@@H]3C=C(C)C4=CC(=O)CC[C@]4(C)[C@H]3CC[C@@]21C [Megestrol Acetate] | 112 ± 9.4
CN1CCN(c2ccc(C(=O)Nc3n[nH]c4ccc(Cc5cc(F)cc(F)c5)cc34)c(NC3CCOCC3)c2)CC1 [Entrectinib (RXDX-101)] | 18 ± 8.2
CCC/N=C1\S/C(=C\c2ccc(OC[C@H](O)CO)c(Cl)c2)C(=O)N1c1ccccc1C [Ponesimod] | 17.2 ± 12
CC(OC(=O)OC1CCCCC1)OC(=O)C1=C(CSc2nnnn2CCN(C)C)CS[C@@H]2[C@H](NC(=O)Cc3csc(N)n3)C(=O)N12 (stereo partly specified) [Cefotiam Hexetil Hydrochloride] | 76.7 ± 3.4
CC(C)(CO)[C@@H](O)C(=O)NCCCO [D panthenol] | 121 ± 46
COc1c(N2C[C@@H]3CCCN[C@@H]3C2)c(F)cc2c(=O)c(C(=O)O)cn(C3CC3)c12 [Moxifloxacin] | 145 ± 32
CNC1CCCN(c2c(F)cc3c(=O)c(C(=O)O)cn(C4CC4)c3c2OC)C1 (stereo unspecified) [Balofloxacin] | 117 ± 1.2
COc1c(N2CCNC(C)C2)c(F)cc2c(=O)c(C(=O)O)cn(C3CC3)c12 (stereo unspecified) [Gatifloxacin] | 108 ± 17
COc1c(N2C[C@@H]3CCCN[C@@H]3C2)c(F)cc2c(=O)c(C(=O)O)cn(C3CC3)c12 [Moxifloxacin HCl] | 87.9 ± 22
CCCN1CCCC[C@H]1C(=O)Nc1c(C)cccc1C [Ropivacaine HCl] | 87.6 ± 6.9
CCCN1CCCC[C@H]1C(=O)Nc1c(C)cccc1C [Ropivacaine] | 115 ± 7.2
[Cl][Mn][Cl] [Manganese chloride] | 109 ± 4.5
CCOc1ccc(Cc2cc([C@@H]3O[C@H](SC)[C@@H](O)[C@H](O)[C@H]3O)ccc2Cl)cc1 [Sotagliflozin (LX4211)] | 61.71 ± 0.063
COc1cc2c(cc1OC)[C@H]1C[C@@H](OC(=O)[C@@H](N)C(C)C)[C@H](CC(C)C)CN1CC2 [Valbenazine tosylate] | 134 ± 41
CCN1CCN(c2cc3c(cc2F)c(=O)c(C(=O)O)cn3C2CC2)CC1 [Enrofloxacin] | 147 ± 8.9
CN1CCN(c2cc3c(cc2F)c(=O)c(C(=O)O)cn3-c2ccc(F)cc2)CC1 [Difloxacin HCl] | 129 ± 16
CCn1cc(C(=O)O)c(=O)c2cc(F)c(N3CCNCC3)cc21 [Norfloxacin] | 97.4 ± 27

SMILES | cell number in HSV-1-infected wells [%]
O=C(O)c1cn(C2CC2)c2cc(N3CCNCC3)c(F)cc2c1=O [Ciprofloxacin hydrochloride hydrate] | 139 ± 2.3
O=C(O)c1cn(-c2ccc(F)cc2)c2cc(N3CCNCC3)c(F)cc2c1=O [Sarafloxacin HCl] | 151 ± 7.2
CN1C[C@@H]2C[C@H]1CN2c1cc2c(cc1F)c(=O)c(C(=O)O)cn2C1CC1 [Danofloxacin Mesylate] | 110.8 ± 1.1
NC(=O)c1cccc2cn(-c3ccc([C@@H]4CCCNC4)cc3)nc12 [Niraparib (MK-4827)] | 71.2 ± 3.2
NC(=O)c1cccc2cn(-c3ccc([C@@H]4CCCNC4)cc3)nc12 [Niraparib (MK-4827) tosylate] | 71.7 ± 13
C[C@H](CCC(=O)O)[C@H]1CC[C@H]2[C@@H]3CC[C@@H]4C[C@H](O)CC[C@]4(C)[C@H]3C[C@H](O)[C@]12C [Deoxycholic acid] | 109 ± 44
COCC[n+]1c2c(n(Cc3cnccn3)c1C)C(=O)c1ccccc1C2=O [YM155 (Sepantronium Bromide)] | 9.16 ± 6
CCN1CC(CCN2CCOCC2)C(c2ccccc2)(c2ccccc2)C1=O (stereo unspecified) [Doxapram HCl] | 91.29 ± 0.3
CCN1CC(CCN2CCOCC2)C(c2ccccc2)(c2ccccc2)C1=O (stereo unspecified) [Doxapram] | 96.5 ± 8.2
CC(C)N(CCCCOCC(=O)NS(C)(=O)=O)c1cnc(-c2ccccc2)c(-c2ccccc2)n1 [Selexipag] | 80.8 ± 1.5
CN(C/C=C/C#CC(C)(C)C)Cc1cccc2ccccc12 [Terbinafine] | 99.9 ± 40
CN(C/C=C/C#CC(C)(C)C)Cc1cccc2ccccc12 [Terbinafine HCl] | 101 ± 9
OC[C@H]1O[C@H](O[C@H]2[C@H](O)[C@@H](O)C(O)O[C@@H]2CO)[C@H](O)[C@@H](O)[C@@H]1O (mixture of isomers) [Maltose] | 117 ± 4.3
Cc1c(-c2cnccn2)ssc1=S [Oltipraz] | 100 ± 4
C[C@@H](c1nc(-c2ccc(C#N)cc2)cs1)[C@](O)(Cn1cncn1)c1cc(F)ccc1F [Isavuconazole] | 99.7 ± 21
C[C@H](Cn1cnc2c(N)ncnc21)OCP(=O)(O)O [Tenofovir] | 79.9 ± 13
CC(C)OC(=O)[C@H](C)N[P@](=O)(OC[C@H]1O[C@@H](n2ccc(=O)[nH]c2=O)[C@](C)(F)[C@@H]1O)Oc1ccccc1 [Sofosbuvir (PSI-7977, GS-7977)] | 73.7 ± 21
CC(C)OC(=O)[C@H](C)N[P@](=O)(CO[C@H](C)Cn1cnc2c(N)ncnc21)Oc1ccccc1 [Tenofovir Alafenamide (GS-7340)] | 189.3 ± 1.6
CC(C)(C)C(=O)OCOP(=O)(COCCn1cnc2c(N)ncnc21)OCOC(=O)C(C)(C)C [Adefovir Dipivoxil] | 64.6 ± 8.8
CC(C)OC(=O)OCOP(=O)(CO[C@H](C)Cn1cnc2c(N)ncnc21)OCOC(=O)OC(C)C [Tenofovir Disoproxil Fumarate] | 147.7 ± 0.7
O=c1oc2c(O)c(O)cc3c(=O)oc4c(O)c(O)cc1c4c23 [Ellagic acid] | 106 ± 2.3
N=C1CCCN1Cc1[nH]c(=O)[nH]c(=O)c1Cl [Tipiracil hydrochloride] | 107 ± 1.8
COC(=O)N[C@@H](C)CNc1nccc(-c2cn(C(C)C)nc2-c2cc(Cl)cc(NS(C)(=O)=O)c2F)n1 [Encorafenib (LGX818)] | 124 ± 6.5
CNCC[C@H](Oc1cccc2ccccc12)c1cccs1 [Duloxetine] | 121.44 ± 0.086

SMILES | cell number in HSV-1-infected wells [%]
CNCC[C@H](Oc1cccc2ccccc12)c1cccs1 [Duloxetine HCl] | 92.1 ± 10
CNC(=O)c1ccc(Nc2ncc(C(F)(F)F)c(NCc3nccnc3N(C)S(C)(=O)=O)n2)cc1 | 27.6 ± 6.6
CC(C)(Oc1ccc(CCNC(=O)c2ccc(Cl)cc2)cc1)C(=O)O [Bezafibrate] | 147 ± 48
CC(C)(Oc1ccc(Cl)cc1)C(=O)O [Clofibric Acid] | 82.4 ± 11
CC(C)(Oc1ccc(C(=O)c2ccc(Cl)cc2)cc1)C(=O)O [Fenofibric acid] | 75.9 ± 3.5
CC1(C)S[C@@H]2[C@H](NC(=O)COc3ccccc3)C(=O)N2[C@H]1C(=O)O [Penicillin V potassium salt] | 86.4 ± 5.6
Cc1cc(C)cc(OCC2CNC(=O)O2)c1 (stereo unspecified) [Metaxalone] | 132 ± 16
Nc1nc2[nH]cc(CCc3ccc(C(=O)N[C@@H](CCC(=O)O)C(=O)O)cc3)c2c(=O)[nH]1 [Pemetrexed] | 59.2 ± 18
Nc1nc2[nH]cc(CCc3ccc(C(=O)N[C@@H](CCC(=O)O)C(=O)O)cc3)c2c(=O)[nH]1 [Pemetrexed Disodium Hydrate] | 67 ± 22
CC(=O)SCC(Cc1ccccc1)C(=O)NCC(=O)OCc1ccccc1 (stereo unspecified) [Racecadotril] | 96.3 ± 17
Cc1cc2c(cc1S(N)(=O)=O)S(=O)(=O)CCC2 [Meticrane] | 83.96 ± 0.47
CS(=O)(=O)c1cccc(C[C@H](NC(=O)c2c(Cl)cc3c(c2Cl)CCN(C(=O)c2ccc4ccoc4c2)C3)C(=O)O)c1 [Lifitegrast] | 104 ± 15
Cn1ncc(Cl)c1-c1cc(C(=O)N[C@H](CN)Cc2ccc(F)c(F)c2)oc1Cl | 69.8 ± 17
COc1cc2nccc(Oc3ccc(NC(=O)C4(C(=O)Nc5ccc(F)cc5)CC4)cc3)c2cc1OC | 72.2 ± 7.6
COc1cc2nccc(Oc3ccc(NC(=O)NC4CC4)c(Cl)c3)c2cc1C(N)=O [lenvatinib Mesylate] | 144 ± 32
COc1cc2nccc(Oc3ccc(NC(=O)Nc4cc(C)on4)c(Cl)c3)c2cc1OC [Tivozanib (AV-951)] | 117 ± 40
COc1cc2nccc(Oc3ccc(NC(=O)C4(C(=O)Nc5ccc(F)cc5)CC4)cc3)c2cc1OC [Cabozantinib malate (XL184)] | 90.5 ± 47
COc1cc2nccc(Oc3ccc(NC(=O)NC4CC4)c(Cl)c3)c2cc1C(N)=O [Lenvatinib (E7080)] | 104 ± 6
Cc1nccn1CC1CCc2c(c3ccccc3n2C)C1=O (stereo unspecified) [Ondansetron Hydrochloride Dihydrate] | 76 ± 13
Cc1nccn1CC1CCc2c(c3ccccc3n2C)C1=O (stereo unspecified) [Ondansetron HCl] | 74.7 ± 25
CN(C)CCC=C1c2ccccc2COc2ccccc21 [Doxepin HCl] | 104 ± 11
Cc1[nH]cnc1CN1CCc2c(c3ccccc3n2C)C1=O [Alosetron Hydrochloride] | 112 ± 6.3
COC(=O)C1=C(C)NC(C)=C(C(=O)OC(C)C)C1c1cccc2nonc12 (stereo unspecified) [Isradipine] | 97.7 ± 3.5

Reference: the supplement of paper PMC11537057
